Details in all cases: mRNA level, 48 h; actives raise or lower the signal
Read-out in assay [1]: solute carrier (SLCO1B1), SLCO1B1 (gene 10599)
Description: LTEA_HepaRG_SLCO1B1: Life Technologies and Expression Analysis (LTEA) Assay for solute carrier (SLCO1B1) using HepaRG (AID 2283530). Put shortly: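 SLCO1B1 transcript levels were quantified by TaqMan qRT-PCR using three housekeeping genes for normalization. This followed 48 h chemical exposure (100 uM top, half-log, 8 points, 0.5% DMSO) of HepaRG liver cells, with gain or loss fitted relative to DMSO.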

Read-out in assay [2]: sulfotransferase 2A1 (SULT2A1), SULT2A1 (gene 6822)
Description: LTEA_HepaRG_SULT2A1: Life Technologies and Expression Analysis (LTEA) Assay for sulfotransferase 2A1 (SULT2A1) using HepaRG (AID 2283531). In a few lines: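 Expression change of SULT2A1, by qRT-PCR with three housekeeping-gene normalization, was scored bidirectionally versus DMSO. Cells: differentiated HepaRG, dosed in duplicate for 48 h across 8 points, highest 100 µM, half-log dilution, 0.5% DMSO.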

Read-out in assay [3]: Transforming Growth Factor (TGFA), TGFA (gene 7039)
Description: LTEA_HepaRG_TGFA: Life Technologies and Expression Analysis (LTEA) Assay for Transforming Growth Factor (TGFA) using HepaRG (AID 2283532). Put shortly:
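HepaRG (human liver line), 48 h exposure, 8 conc. half-log down from 100 uM, 0.5% DMSO vehicle, duplicates; serum-free induction medium. TGFA mRNA by TaqMan qRT-PCR, ACTB/GAPDH/POLR2A normalization; gain/loss fit vs DMSO.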

Read-out in assay [4]: Transforming Growth Factor (TGFB1), TGFB1 (gene 7040)
Description: LTEA_HepaRG_TGFB1: Life Technologies and Expression Analysis (LTEA) Assay for Transforming Growth Factor (TGFB1) Transporter using HepaRG (AID 2283533). In a few lines:
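TGFB1 transcript measured by qRT-PCR with normalisation to three housekeeping genes (ACTB, GAPDH, POLR2A); human HepaRG line treated in duplicate for 48 hr with an 8-point series topping at 100 uM, 0.5% DMSO vehicle, bidirectionally fitted.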

Read-out in the next assay: TIMP1, TIMP1 (gene 7076)
Description: LTEA_HepaRG_TIMP1: Life Technologies and Expression Analysis (LTEA) Assay for TIMP1 using HepaRG (AID 2283534).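 Further: TaqMan qRT-PCR signal normalized to ACTB GAPDH and POLR2A housekeeping genes.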 In a few lines: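 Bidirectional change in TIMP1 transcript versus 0.5% DMSO, measured by TaqMan qRT-PCR with three housekeeping genes for normalization. HepaRG human liver cells dosed 48 h in duplicate, top concentration 100 uM with half-log dilutions.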

Read-out in assay [5]: Tumor necrosis factor receptor 1 (TNFRSF1A), TNFRSF1A (gene 7132)
Description: LTEA_HepaRG_TNFRSF1A: Life Technologies and Expression Analysis (LTEA) Assay for Tumor necrosis factor receptor 1 (TNFRSF1A) using HepaRG (AID 2283535). Put shortly:
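mRNA measured by qRT-PCR (TaqMan, Fluidigm arrays) against ACTB/GAPDH/POLR2A housekeepers after 48 h chemical exposure of HepaRG cells. Top concentration 100 uM, half-log 8-point series, duplicates; vehicle 0.5% DMSO, both fit directions.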

Read-out in assay [6]: Thyroid Hormone Responsive (THRSP), THRSP (gene 7069)
Description: LTEA_HepaRG_THRSP: Life Technologies and Expression Analysis (LTEA) Assay for Thyroid Hormone Responsive (THRSP) using HepaRG (AID 2283536). Put shortly:
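mRNA induction or loss relative to 0.5% DMSO vehicle was fitted bidirectionally across an eight-point curve whose highest exposure was 100 uM. Human HepaRG liver cells received chemicals in duplicate over 48 h before RNA extraction.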

Read-out in assay [7]: Cellular tumor antigen p53 (Homo sapiens) (UniProt P04637)
Description: LTEA_HepaRG_TP53: Life Technologies and Expression Analysis (LTEA) Assay for Tumor Protein P53 (TP53) using HepaRG (AID 2283537). In a few lines:
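TP53 transcript measured by qRT-PCR, normalized to three housekeeping genes, after 48 h treatment of human HepaRG cultures with chemicals from 100 uM downward in half-log steps (0.5% DMSO vehicle, serum-free induction medium). Up- or down-regulation fitted against DMSO.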

Read-out in assay [8]: UDP glucuronosyltransferase (UGT1A1), UGT1A1 (gene 54658)
Description: LTEA_HepaRG_UGT1A1: Life Technologies and Expression Analysis (LTEA) Assay for UDP glucuronosyltransferase (UGT1A1) using HepaRG (AID 2283538). Put shortly:
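Readout is UGT1A1 transcript level by qRT-PCR, normalized to three housekeeping genes, after 48 h chemical treatment of HepaRG cells. Concentrations ran from 100 uM down in half-log steps with 0.5% DMSO, and gain or loss relative to DMSO was fitted.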

Read-out in assay [9]: UDP glucuronosyltransferase (UGT1A6), UGT1A6 (gene 54578)
Description: LTEA_HepaRG_UGT1A6: Life Technologies and Expression Analysis (LTEA) Assay for UDP glucuronosyltransferase (UGT1A6) using HepaRG (AID 2283539). In a few lines:
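Expression was quantified by TaqMan qRT-PCR on Fluidigm arrays with ACTB/GAPDH/POLR2A normalization and bidirectional fitting against 0.5% DMSO. HepaRG cells (~100,000/well) were treated in duplicate for 48 h at eight half-log concentrations up to 100 uM in serum-free induction medium.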

The source made the active and inactive calls. How the source made its calls: active means hit-call score of the fitted dose curve at least 0.9, where 1 is the maximum; inactive means score below 0.9.

Sequence of Cellular tumor antigen p53 (Homo sapiens) (P04637 whole entry, looked up): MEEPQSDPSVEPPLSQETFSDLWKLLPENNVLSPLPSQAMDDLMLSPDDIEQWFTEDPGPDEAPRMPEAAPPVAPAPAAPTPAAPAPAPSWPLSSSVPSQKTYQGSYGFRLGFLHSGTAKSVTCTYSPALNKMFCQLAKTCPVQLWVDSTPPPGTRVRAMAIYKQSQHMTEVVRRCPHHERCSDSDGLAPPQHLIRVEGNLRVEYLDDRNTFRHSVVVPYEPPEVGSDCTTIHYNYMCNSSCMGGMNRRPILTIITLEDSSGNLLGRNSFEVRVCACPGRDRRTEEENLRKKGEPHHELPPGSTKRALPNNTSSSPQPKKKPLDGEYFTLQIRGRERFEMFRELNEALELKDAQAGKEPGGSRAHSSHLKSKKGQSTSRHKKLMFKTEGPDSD

As usually defined, the AC50 is the midpoint of the concentration-response curve, whichever way the signal moves. For `CCCCC(O)(Cn1cncn1)c1ccc(Cl)cc1Cl` (configuration not stated), the AC50 in assay [1] was 76.6 µM (active); in assay [2], 76.3 µM (active); in [3], 71.8 µM (active); in assay [4], 61.2 µM (active); in [6], 9.77 µM (active); in [7], 72.4 µM (active). In addition, the AC50 in [8] is 81.4 µM (active); in [9] it was 73.4 µM (active). The outcome with TIMP1, TIMP1 (gene 7076) was “inactive”; in assay [5], “inactive”.
As for `COC(=O)NS(=O)(=O)c1ccc(N)cc1`, the outcome is “inactive” in [1]; “inactive” in assay [2]; “inactive” in assay [3]; “inactive” in assay [4]; “inactive” with TIMP1, TIMP1 (gene 7076); “inactive” in assay [5]. Besides, the call in assay [6], in assay [7], in assay [8] and in assay [9] was inactive.
Consider `CCOP(=O)(OCC)Oc1nc(Cl)c(Cl)cc1Cl`, for which the figures for the AC50 in assay [1], in assay [2] and in assay [6] were 93.5 µM (active), 75.9 µM (active) and 84.2 µM (active), respectively. In addition, the outcome in assay [3] was “inactive”; in assay [4], “inactive”; in the assay with TIMP1, TIMP1 (gene 7076), “inactive”; in assay [5], “inactive”; in [7], “inactive”; in [8] it was “inactive”. The compound was classed as inactive in assay [9].
On to `CCCN(CC)CC1COC2(CCC(C(C)(C)C)CC2)O1` (configuration not stated), for which the outcome in assay [1] was “inactive”; in [2], “inactive”; in assay [3], “inactive”; in assay [4] it was “inactive”; in the assay with TIMP1, TIMP1 (gene 7076) it was “inactive”; in assay [5] it was “inactive”. Moreover, the result in assay [7], in assay [8] and in assay [9] was inactive. For the same compound, the AC50 in assay [6] is 0.319 µM (active).
For `CC(C)C1(C)N=C(c2ncccc2C(=O)O)NC1=O` (configuration not stated), the outcome in assay [1] was “inactive”; in [2] it was “inactive”; in [3], “inactive”; in [4] it was “inactive”; in the assay with TIMP1, TIMP1 (gene 7076), “inactive”; in assay [5], “inactive”. For the same compound, the outcome in assay [6], in assay [8] and in assay [9] was inactive.
As for `CC(C)N1C(=O)N(c2ccccc2)CSC1=NC(C)(C)C`, the outcome is “inactive” in assay [1]; “inactive” in [4]; “inactive” with TIMP1, TIMP1 (gene 7076); “inactive” in assay [5]; “inactive” in assay [6]. Further, the AC50 in [2] is 96.5 µM (active); in [3], 79.4 µM (active); in assay [7], 76.2 µM (active); in assay [8] it was 88.8 µM (active); in assay [9] it was 85.1 µM (active).
Take `Clc1nc(Cl)nc(Nc2ccccc2Cl)n1`: the outcome in assay [1] is “inactive”; in assay [2] it was “inactive”; in assay [3], “inactive”; in [4] it was “inactive”; in the assay with TIMP1, TIMP1 (gene 7076) it was “inactive”; in assay [5], “inactive”. Besides, the outcome in assay [6], in assay [7], in assay [8] and in [9] was inactive.
Take `O=C(Nc1ccccc1-c1ccc(Cl)cc1)c1cccnc1Cl`: the outcome in assay [1] is “inactive”; in assay [2], “inactive”; in assay [3] it was “inactive”; in [4], “inactive”; in the assay with TIMP1, TIMP1 (gene 7076), “inactive”; in [5], “inactive”. The call in [6], in assay [7], in [8] and in assay [9] was inactive.
For the compound `CC1(C)CON(Cc2ccccc2Cl)C1=O`, the outcome in [1] is “inactive”; in assay [2], “inactive”; in [3], “inactive”; in assay [4] it was “inactive”; with TIMP1, TIMP1 (gene 7076), “inactive”; in assay [5], “inactive”. In addition, the call in assay [6], in assay [7] and in [9] was inactive. The AC50 in [8] is 9.92 µM (active).
On to `OC(c1ccc(Cl)cc1)(c1ccc(Cl)cc1)C(Cl)(Cl)Cl`, for which the half-maximal activity concentration (AC50) in assay [1] was 81.6 µM (active); in assay [2], 93.9 µM (active); in assay [3], 70.5 µM (active); in [4], 50 µM (active); in [5], 50 µM (active); in assay [8] it was 85.3 µM (active). For the same compound, the AC50 in [9] is 79.3 µM (active). Further, the outcome with TIMP1, TIMP1 (gene 7076) is “inactive”; in [6] it was “inactive”.
For `CS(=O)(=O)c1cc(C(F)(F)F)ccc1C(=O)c1cnoc1C1CC1`, the outcome was “inactive” in assay [1]; “inactive” in assay [2]; “inactive” in assay [3]; “inactive” in [4]; “inactive” in the assay with TIMP1, TIMP1 (gene 7076); “inactive” in [5]. Besides, the compound was called inactive in assay [6], in assay [7], in [8] and in assay [9].
As to `Nc1c(Cl)c(F)nc(OCC(=O)O)c1Cl`, the outcome in [1] is “inactive”; in assay [2], “inactive”; in assay [3], “inactive”; in [4], “inactive”; in the assay with TIMP1, TIMP1 (gene 7076), “inactive”; in [5], “inactive”. Moreover, the compound was called inactive in assay [6], in assay [7], in assay [8] and in [9].
Consider `CCCCOCN(C(=O)CCl)c1c(CC)cccc1CC`, for which the outcome was “inactive” in assay [1]; “inactive” in assay [2]; “inactive” in assay [3]; “inactive” in assay [4]; “inactive” with TIMP1, TIMP1 (gene 7076); “inactive” in assay [5]. The compound was classed as inactive in assay [6], in assay [7] and in assay [9]. For the same compound, in [8], the AC50 was 50 µM (active).
Take `CC1(C)C(C=C(Cl)Cl)C1C(=O)OC(C#N)c1cccc(Oc2ccccc2)c1` (configuration not stated): the outcome was “inactive” in [1]; “inactive” in [2]; “inactive” in assay [3]; “inactive” in assay [4]; “inactive” with TIMP1, TIMP1 (gene 7076); “inactive” in assay [5]. Besides, the outcome in assay [6], in assay [7] and in [9] was inactive. Further, the half-maximal activity concentration (AC50) in assay [8] was 17.3 µM (active).
For `O=C1C2CC=CCC2C(=O)N1SC(Cl)(Cl)Cl` (configuration not stated), the outcome in assay [1] was “inactive”; in assay [2], “inactive”; in [3], “inactive”; in assay [4], “inactive”; with TIMP1, TIMP1 (gene 7076), “inactive”; in assay [5] it was “inactive”. Also, the outcome in assay [7], in assay [8] and in assay [9] was inactive. Moreover, in [6], the AC50 is 16.2 µM (active).
In the case of `COc1ccc(-c2ccccc2)cc1NNC(=O)OC(C)C`, the outcome is “inactive” in [1]; “inactive” in assay [2]; “inactive” in assay [3]; “inactive” in assay [4]; “inactive” in the assay with TIMP1, TIMP1 (gene 7076); “inactive” in assay [5]. The compound was called inactive in assay [6], in assay [8] and in assay [9].
For `Cc1ccc(N=CN(C)C=Nc2ccc(C)cc2C)c(C)c1`, the outcome in [1] is “inactive”; in assay [2], “inactive”; in assay [3], “inactive”; in [4] it was “inactive”; in the assay with TIMP1, TIMP1 (gene 7076) it was “inactive”; in [5], “inactive”. In addition, the compound was classed as inactive in assay [6], in assay [7] and in assay [9]. Further, in assay [8], the AC50 is 39.3 µM (active).

The values are drawn from PubChem BioAssay (EPA / NIEHS).
